Experiments:
Assay in all cases: log2 ratio of Biotin-Ahx-Ub-VS probe labelling (fragment/DMSO); higher = less target engagement (more negative = stronger competition), active = hit call of the paper (q ≤ 0.05, log2 ratio ≤ -1)
Conditions in all cases: compound concentration: 200 uM; treatment time: 3 h
USP42 = biological target: T1, USP42 (UniProt Q9H9J4)
T1 sequence (whole entry): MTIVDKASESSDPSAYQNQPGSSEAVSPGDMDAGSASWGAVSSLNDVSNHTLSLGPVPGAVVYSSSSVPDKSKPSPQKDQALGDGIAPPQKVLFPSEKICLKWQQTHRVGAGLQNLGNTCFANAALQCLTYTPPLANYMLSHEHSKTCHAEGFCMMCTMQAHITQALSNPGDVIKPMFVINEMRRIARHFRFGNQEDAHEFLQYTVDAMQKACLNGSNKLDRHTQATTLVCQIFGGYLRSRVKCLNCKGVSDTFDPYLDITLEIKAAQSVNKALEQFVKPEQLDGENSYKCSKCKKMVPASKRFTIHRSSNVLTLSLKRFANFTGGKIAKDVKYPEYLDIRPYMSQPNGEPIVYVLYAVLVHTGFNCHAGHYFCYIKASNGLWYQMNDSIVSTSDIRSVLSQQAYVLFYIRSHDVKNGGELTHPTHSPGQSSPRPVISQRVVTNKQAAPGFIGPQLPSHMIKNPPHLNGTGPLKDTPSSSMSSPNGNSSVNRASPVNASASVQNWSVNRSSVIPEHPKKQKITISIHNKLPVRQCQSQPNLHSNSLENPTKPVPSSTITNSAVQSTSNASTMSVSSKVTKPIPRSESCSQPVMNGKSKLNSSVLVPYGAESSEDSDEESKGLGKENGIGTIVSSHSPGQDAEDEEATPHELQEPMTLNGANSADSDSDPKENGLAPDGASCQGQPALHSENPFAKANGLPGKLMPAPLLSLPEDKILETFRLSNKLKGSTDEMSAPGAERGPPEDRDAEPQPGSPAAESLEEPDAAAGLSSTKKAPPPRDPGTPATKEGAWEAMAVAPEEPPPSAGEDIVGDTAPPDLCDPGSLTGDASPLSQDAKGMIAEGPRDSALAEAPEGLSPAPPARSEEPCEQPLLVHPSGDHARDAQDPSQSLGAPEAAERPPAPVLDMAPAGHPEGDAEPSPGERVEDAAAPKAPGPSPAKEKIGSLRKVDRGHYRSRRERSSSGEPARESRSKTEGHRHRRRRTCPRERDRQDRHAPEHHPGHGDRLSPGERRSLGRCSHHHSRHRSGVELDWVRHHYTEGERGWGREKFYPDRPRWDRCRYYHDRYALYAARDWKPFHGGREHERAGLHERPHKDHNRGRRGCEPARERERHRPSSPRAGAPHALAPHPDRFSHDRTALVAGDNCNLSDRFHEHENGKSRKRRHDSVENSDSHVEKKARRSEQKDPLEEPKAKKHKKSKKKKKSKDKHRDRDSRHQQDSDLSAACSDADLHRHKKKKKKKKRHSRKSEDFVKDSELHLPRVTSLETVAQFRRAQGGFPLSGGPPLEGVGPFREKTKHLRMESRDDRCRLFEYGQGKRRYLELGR
How it was run: (§1)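 Each value is an average log2 ratio of fragment to vehicle, tested by unpaired t-test. The underlying Spectronaut label-free quantities were global-median-normalised, and only proteins with ≥2 unique peptides were included. Triplicate HEK293T lysate samples (495 µg) were exposed to fragment at 200 µM or vehicle for 3 h, then to Biotin-Ahx-Ub-VS at 0.5 µM final for 1 h, before NeutrAvidin enrichment of labelled DUBs, LysC and trypsin digestion, and diaPASEF LC-MS/MS.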

USP46 = USP46 (UniProt P62068)
How it was run: as §1

USP47 = biological target: T2, USP47 (UniProt Q96K76)
T2 sequence (whole entry): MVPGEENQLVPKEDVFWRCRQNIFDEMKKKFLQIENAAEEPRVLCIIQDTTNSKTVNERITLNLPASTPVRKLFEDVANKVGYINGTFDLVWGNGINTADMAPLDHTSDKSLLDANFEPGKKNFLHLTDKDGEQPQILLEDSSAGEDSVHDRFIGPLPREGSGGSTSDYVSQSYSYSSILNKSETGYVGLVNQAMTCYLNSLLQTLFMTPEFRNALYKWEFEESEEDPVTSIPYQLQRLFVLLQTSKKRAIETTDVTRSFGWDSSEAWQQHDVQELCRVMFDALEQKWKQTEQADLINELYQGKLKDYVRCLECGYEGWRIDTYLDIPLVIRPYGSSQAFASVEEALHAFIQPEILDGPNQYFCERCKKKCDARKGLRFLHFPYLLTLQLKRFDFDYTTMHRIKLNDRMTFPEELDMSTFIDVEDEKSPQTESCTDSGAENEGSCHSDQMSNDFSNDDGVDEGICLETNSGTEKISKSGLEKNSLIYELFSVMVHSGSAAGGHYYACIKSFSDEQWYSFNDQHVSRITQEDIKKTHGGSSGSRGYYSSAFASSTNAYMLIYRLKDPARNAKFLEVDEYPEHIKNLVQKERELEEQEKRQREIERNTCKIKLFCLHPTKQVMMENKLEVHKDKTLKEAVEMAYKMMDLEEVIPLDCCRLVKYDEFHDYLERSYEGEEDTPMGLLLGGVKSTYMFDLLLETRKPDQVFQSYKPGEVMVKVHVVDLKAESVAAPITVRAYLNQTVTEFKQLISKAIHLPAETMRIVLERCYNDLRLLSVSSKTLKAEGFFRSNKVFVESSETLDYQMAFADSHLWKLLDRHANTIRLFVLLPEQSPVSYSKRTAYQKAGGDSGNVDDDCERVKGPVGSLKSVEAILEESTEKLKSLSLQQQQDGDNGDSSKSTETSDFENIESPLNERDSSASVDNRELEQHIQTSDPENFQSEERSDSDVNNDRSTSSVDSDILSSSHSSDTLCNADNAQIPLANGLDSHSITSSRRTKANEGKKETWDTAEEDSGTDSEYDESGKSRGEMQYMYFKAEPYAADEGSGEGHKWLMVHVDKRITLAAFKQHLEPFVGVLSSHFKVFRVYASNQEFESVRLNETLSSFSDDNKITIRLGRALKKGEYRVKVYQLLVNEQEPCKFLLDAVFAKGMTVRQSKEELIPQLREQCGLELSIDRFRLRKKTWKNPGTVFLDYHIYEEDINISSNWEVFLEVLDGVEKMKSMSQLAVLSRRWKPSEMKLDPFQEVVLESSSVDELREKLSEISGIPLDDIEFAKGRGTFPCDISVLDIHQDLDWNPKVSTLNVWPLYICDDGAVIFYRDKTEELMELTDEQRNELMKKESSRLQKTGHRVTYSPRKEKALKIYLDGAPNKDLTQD
How it was run: as §1

USP48 = biological target: T3, USP48 (UniProt Q86UV5)
T3 sequence (whole entry): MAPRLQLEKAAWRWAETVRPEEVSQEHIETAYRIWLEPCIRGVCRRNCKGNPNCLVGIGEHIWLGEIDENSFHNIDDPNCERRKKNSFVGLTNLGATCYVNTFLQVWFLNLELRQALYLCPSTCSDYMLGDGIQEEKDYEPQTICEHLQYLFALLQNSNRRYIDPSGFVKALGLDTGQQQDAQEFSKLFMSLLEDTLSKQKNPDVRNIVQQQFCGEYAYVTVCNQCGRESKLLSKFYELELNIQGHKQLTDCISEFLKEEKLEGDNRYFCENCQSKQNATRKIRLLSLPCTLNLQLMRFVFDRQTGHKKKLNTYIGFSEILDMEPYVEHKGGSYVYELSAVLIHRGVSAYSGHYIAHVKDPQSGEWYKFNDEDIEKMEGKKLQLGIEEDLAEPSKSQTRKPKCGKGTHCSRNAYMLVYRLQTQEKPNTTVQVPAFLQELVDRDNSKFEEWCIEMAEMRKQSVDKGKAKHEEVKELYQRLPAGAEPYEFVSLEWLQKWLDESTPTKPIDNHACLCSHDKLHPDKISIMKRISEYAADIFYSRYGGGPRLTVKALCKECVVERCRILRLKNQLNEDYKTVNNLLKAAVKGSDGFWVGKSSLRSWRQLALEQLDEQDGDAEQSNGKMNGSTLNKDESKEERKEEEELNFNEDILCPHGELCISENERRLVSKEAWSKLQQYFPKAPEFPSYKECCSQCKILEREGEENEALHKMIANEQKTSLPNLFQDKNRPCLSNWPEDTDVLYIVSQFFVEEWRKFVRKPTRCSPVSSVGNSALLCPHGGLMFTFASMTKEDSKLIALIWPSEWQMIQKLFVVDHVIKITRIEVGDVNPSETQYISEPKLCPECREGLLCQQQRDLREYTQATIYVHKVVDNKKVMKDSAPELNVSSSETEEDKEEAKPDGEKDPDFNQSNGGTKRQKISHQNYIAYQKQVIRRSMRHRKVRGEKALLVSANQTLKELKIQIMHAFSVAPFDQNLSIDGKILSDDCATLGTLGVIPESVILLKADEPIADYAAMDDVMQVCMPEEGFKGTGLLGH
How it was run: as §1

USP5 = biological target: T4, USP5 (UniProt P45974)
T4 sequence (whole entry): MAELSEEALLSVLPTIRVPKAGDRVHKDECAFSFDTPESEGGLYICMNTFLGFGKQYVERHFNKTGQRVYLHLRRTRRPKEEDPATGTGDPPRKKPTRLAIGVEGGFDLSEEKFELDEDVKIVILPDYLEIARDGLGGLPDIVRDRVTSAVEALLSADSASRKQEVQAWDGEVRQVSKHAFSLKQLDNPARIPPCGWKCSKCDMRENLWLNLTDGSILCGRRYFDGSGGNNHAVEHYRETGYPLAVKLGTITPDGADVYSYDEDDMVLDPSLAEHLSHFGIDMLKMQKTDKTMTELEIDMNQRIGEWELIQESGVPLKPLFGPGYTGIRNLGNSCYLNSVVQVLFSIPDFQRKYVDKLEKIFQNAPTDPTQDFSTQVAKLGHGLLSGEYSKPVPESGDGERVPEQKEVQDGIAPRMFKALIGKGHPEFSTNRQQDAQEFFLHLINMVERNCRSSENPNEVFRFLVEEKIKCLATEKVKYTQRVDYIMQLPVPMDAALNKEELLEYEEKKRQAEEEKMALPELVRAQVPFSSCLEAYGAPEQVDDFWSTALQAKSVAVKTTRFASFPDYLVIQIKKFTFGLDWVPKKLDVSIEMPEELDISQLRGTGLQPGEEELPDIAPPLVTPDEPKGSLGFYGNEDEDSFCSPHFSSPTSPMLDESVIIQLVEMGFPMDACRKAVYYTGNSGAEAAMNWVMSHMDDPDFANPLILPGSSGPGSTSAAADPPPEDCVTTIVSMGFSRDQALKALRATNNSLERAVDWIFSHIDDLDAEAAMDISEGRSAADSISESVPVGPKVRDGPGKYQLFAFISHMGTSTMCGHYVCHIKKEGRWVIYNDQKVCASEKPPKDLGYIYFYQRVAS
How it was run: as §1

USP54 = USP54 (UniProt Q70EL1)
How it was run: as §1

USP7 = USP7 (UniProt Q93009)
How it was run: as §1

USP8 = biological target: T5, USP8 (UniProt P40818)
T5 sequence (whole entry): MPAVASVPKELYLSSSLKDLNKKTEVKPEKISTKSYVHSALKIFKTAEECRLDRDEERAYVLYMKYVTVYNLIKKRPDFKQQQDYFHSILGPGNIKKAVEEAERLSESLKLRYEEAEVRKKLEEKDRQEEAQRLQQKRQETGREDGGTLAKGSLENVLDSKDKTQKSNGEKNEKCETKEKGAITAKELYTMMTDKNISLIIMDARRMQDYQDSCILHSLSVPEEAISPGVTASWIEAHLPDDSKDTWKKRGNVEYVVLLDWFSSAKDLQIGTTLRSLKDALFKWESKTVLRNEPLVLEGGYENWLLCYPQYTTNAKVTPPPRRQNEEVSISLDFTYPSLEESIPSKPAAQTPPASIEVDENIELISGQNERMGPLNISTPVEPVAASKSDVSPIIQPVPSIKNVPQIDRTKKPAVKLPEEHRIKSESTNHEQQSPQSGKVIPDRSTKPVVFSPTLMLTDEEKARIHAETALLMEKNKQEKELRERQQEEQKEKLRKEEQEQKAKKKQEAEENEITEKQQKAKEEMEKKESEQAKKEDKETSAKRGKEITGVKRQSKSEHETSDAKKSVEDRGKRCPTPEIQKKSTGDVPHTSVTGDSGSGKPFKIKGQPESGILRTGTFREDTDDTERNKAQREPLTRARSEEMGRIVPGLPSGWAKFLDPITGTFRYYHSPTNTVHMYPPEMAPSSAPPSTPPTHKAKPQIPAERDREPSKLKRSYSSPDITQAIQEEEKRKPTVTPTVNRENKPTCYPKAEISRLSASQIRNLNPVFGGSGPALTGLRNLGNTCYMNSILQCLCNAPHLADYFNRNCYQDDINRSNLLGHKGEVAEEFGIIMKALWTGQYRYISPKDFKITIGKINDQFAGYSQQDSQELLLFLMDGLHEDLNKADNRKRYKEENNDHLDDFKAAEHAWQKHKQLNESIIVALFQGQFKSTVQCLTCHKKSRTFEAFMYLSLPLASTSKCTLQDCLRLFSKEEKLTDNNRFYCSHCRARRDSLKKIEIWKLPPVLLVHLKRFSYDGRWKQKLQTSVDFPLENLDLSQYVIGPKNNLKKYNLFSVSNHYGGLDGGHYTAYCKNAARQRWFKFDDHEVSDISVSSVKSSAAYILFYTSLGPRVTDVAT
How it was run: as §1

USP9X = USP9X (UniProt Q93008)
How it was run: as §1

UniProt O00487 = biological target: UniProt O00487
How it was run: as §1

Measured: log2 ratio of Biotin-Ahx-Ub-VS probe labelling

Chain of UniProt O00487 (O00487 whole entry): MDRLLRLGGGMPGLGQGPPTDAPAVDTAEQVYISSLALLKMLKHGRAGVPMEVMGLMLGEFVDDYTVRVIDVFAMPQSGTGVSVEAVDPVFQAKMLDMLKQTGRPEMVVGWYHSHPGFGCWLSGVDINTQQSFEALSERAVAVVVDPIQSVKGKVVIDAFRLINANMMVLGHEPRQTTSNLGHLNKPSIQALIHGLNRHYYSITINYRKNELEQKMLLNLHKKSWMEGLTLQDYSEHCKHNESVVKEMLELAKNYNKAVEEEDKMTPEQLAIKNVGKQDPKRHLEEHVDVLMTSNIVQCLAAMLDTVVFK
Chain of USP46 (P62068 whole entry): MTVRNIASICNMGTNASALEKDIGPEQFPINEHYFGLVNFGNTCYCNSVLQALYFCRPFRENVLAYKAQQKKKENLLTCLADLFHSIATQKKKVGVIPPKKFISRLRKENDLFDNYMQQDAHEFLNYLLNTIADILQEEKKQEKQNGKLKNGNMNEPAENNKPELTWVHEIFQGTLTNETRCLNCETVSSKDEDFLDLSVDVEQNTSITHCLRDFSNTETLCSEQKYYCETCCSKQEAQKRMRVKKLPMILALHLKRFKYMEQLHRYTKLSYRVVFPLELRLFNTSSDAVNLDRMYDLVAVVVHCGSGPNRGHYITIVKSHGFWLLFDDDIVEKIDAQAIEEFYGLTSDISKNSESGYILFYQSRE
Chain of USP54 (Q70EL1 whole entry): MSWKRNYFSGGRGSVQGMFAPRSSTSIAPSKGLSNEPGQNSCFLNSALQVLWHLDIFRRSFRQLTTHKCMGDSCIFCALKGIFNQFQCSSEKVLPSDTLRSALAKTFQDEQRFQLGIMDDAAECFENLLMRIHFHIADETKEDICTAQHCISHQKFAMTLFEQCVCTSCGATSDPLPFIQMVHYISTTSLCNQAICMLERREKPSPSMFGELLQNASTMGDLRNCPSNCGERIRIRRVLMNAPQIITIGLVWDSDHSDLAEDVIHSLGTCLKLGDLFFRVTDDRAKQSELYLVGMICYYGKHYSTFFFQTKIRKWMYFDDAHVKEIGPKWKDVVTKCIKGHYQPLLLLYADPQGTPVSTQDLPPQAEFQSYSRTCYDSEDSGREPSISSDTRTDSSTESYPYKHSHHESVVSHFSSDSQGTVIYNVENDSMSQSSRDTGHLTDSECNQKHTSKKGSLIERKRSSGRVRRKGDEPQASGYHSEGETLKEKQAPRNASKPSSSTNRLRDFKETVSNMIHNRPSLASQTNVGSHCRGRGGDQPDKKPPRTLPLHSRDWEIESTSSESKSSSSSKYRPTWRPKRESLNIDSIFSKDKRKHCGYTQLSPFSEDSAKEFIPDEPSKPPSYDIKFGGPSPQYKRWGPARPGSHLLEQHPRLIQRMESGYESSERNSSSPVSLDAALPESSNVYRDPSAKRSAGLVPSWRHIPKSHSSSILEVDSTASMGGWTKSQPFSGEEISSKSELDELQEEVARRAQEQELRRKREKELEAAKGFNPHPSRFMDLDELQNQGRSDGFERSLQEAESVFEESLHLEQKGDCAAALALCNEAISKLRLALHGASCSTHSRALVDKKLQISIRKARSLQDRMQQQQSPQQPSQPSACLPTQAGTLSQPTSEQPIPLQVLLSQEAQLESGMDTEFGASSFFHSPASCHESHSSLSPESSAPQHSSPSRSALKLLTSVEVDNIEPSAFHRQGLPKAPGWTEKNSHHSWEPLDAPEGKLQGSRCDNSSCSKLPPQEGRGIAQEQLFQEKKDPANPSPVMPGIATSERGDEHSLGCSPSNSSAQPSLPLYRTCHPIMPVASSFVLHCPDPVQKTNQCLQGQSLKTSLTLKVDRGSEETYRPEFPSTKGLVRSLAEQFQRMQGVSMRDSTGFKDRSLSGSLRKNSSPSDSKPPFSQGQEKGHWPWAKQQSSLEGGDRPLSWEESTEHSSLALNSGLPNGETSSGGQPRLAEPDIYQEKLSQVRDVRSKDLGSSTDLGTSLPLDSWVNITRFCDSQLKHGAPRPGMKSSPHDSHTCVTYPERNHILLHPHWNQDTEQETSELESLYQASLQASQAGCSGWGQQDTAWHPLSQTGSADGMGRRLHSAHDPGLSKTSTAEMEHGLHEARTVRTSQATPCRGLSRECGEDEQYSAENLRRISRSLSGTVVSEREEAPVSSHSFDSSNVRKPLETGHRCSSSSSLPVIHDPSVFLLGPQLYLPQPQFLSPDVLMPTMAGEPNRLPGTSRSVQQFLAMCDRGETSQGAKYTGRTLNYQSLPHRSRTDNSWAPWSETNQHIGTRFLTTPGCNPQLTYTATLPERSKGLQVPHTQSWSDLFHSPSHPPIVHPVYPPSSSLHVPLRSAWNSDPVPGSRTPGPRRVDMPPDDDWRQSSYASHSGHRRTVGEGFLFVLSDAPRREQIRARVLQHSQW
Chain of USP7 (Q93009 whole entry, looked up): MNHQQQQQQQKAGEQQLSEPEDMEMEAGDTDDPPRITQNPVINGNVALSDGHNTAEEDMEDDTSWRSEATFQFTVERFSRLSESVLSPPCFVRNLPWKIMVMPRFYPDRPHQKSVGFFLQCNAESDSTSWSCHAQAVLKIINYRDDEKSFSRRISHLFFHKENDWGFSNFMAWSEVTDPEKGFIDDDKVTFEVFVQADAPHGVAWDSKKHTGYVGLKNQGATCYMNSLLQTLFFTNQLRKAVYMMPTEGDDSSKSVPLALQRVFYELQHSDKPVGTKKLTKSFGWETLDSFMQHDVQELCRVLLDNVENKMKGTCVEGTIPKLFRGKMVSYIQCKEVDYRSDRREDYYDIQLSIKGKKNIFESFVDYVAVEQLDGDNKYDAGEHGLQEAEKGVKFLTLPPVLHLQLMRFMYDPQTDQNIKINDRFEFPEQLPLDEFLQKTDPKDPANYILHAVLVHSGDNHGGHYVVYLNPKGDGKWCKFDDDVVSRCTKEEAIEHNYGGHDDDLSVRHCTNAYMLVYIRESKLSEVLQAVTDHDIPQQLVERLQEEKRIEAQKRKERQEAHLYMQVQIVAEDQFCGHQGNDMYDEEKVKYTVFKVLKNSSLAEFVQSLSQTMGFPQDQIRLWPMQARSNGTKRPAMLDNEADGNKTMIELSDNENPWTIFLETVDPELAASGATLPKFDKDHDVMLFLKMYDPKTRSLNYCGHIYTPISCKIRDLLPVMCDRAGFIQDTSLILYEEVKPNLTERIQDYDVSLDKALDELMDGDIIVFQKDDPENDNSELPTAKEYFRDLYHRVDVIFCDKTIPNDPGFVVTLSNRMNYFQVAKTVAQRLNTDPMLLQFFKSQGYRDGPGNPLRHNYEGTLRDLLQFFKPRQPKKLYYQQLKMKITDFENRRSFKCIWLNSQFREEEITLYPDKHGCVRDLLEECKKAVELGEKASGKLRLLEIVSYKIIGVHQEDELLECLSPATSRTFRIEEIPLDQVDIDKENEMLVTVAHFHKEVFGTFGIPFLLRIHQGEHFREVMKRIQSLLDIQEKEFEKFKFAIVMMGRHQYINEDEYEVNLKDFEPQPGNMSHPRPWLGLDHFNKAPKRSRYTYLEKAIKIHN

Cl.Cn1nc2c(c1CNC(=O)CCl)CCCC2
inactive: USP42 -0.241 | USP46 0.117 | USP47 0.0138 | USP48 -0.0889 | USP5 0.0696 | USP54 0.268 | USP7 -0.055 | USP8 -0.598 | USP9X -0.188 | UniProt O00487 0.0603

— the supplement of paper PMC11732987, “Enantioselective OTUD7B fragment discovery through chemoproteomics screening and high-throughput optimisation” (Communications Chemistry, 2025)
